High-throughput results: PubChem, The Scripps Research Institute Molecular Screening Center
hcDAF12 agonist: H. contortus DAF-12 nuclear receptor activators, primary screen, cell-based, luminescence, HEK293, lit1-tk-luc reporter. activation, % at 6.8 µM. HEK293 hcDAF-12 lit1-tk-luc reporter; 0% DMSO, 100% Δ7-dafachronic acid. 1.4% of 370,000 active;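 active = activation above the mean of all tested compounds plus 3 SD, cut at about 5.5% in these data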;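 also: 100% = response to 3 µM Δ7-dafachronic acid high control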
ssDAF12 agonist: S. stercoralis DAF-12 nuclear receptor activators, primary screen, cell-based, luminescence, HEK293, GRIP1 co-expression, lit1-tk-luc; 1% of 370,000 active; activation, % at 6.8 µM; Nuclear hormone receptor DAF-12 (Strongyloides stercoralis); HEK293 ssDAF-12/GRIP1 lit1-tk-luc reporter; % of 3 µM dafachronic acid response;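 active = activation above the mean over all tested compounds plus 3 SD, cut at about 0.9% in these data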;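 also: 0% = DMSO-only wells and 100% = 3 µM delta7-dafachronic acid wells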
DAX1 inh-1: DAX1 (NR0B1) inhibitors on StAR promoter, primary screen, cell-based, luminescence, SF-1 (NR5A1), full-length DAX-1 | HEK293T StAR-luciferase reporter, SF-1/DAX-1 repression relief | inhibition, % at 6.8 µM | 1.1% of 370,000 active | AID 652010, 2013;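 active = inhibition above the mean over all tested compounds plus 3 SD, cut at about 3.6% in these data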;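 also: 0% = DAX-1 cells with DMSO and 100% = cells lacking DAX-1 with DMSO; higher inhibition means more luminescence from relief of DAX-1 repression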
DAX1 inh-2: DAX1 (NR0B1) inhibitors, primary screen, cell-based, HEK293, Gal4-DAX1, luciferase luminescence. Nuclear receptor subfamily 0 group B member 1 (Homo sapiens), P51843. HEK293 Gal4-DAX1 luciferase reporter. inhibition, % at 6.75 µM. 0.99% of 340,000 active. AID 504766, 2011;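 active = inhibition above the mean over all tested compounds plus 3 SD, cut at about 4.2% in these data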;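 also: 0% = DAX1-transfected cells with DMSO and 100% = empty-vector control cells with DMSO; inhibition shows as a rise in luminescence from relieved DAX1 repression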
Target sequence (P51843 207-470 limits assumed): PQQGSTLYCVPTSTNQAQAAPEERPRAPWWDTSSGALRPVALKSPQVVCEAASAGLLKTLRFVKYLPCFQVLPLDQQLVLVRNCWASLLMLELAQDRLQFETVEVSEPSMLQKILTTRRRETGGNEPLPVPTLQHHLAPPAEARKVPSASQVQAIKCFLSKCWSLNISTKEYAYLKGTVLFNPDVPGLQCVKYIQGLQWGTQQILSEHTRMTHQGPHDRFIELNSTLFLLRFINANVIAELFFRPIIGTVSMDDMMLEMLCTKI
hgDAF12 agonist: H. glycines DAF-12 receptor agonists, primary screen, cell-based, luminescence, HEK293, GAL4 fusion, UAS-luciferase | Nuclear hormone receptor DAF-12 (Heterodera glycines), GAL4 fusion | HEK293 GAL4-hgDAF12 UAS-luciferase reporter, agonist luminescence; normalized to butyrate control | activation, % at 6.8 µM | 1.8% of 370,000 active | AID 687014, 2013;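 active = activation above a cutoff set at the mean of all screened compounds plus 3 SD, cut at about 10% in these data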;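 also: 0% = DMSO wells and 100% = sodium butyrate wells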
* hit, by the source's call; ! = repeats disagree. An excerpt weighted towards active compounds, which were near 4.1% of everything screened.

For CCOc1ccccc1NC(=O)c1cc2ccccc2oc1=O the results were hcDAF12 agonist 1, ssDAF12 agonist -1, DAX1 inh-1 0, DAX1 inh-2 2 and hgDAF12 agonist 1.
For CN(C)S(=O)(=O)c1ccc(N2CCCC2)c(C(=O)Nc2nc3ccc(F)cc3s2)c1 the results were hcDAF12 agonist 5, ssDAF12 agonist 0.9*, DAX1 inh-1 1, DAX1 inh-2 0 and hgDAF12 agonist 5.
For CCOC(=O)CNc1c(-c2ccccc2)nc2ccc(Cl)cn12 the results were hcDAF12 agonist -1, ssDAF12 agonist -1, DAX1 inh-1 2, DAX1 inh-2 3 and hgDAF12 agonist 6.
Screening C=CCN1[C@@H](C)COc2cc(N3CCCC3)ccc2S1(=O)=O returned hcDAF12 agonist -3, ssDAF12 agonist -2, DAX1 inh-1 0 and hgDAF12 agonist -2.
Cc1nnc(SCC(=O)Nc2ccccc2)c2ccccc12 was read as hcDAF12 agonist -3, ssDAF12 agonist -1, DAX1 inh-1 0, DAX1 inh-2 -1 and hgDAF12 agonist 4.
Cc1cccc(-c2nc(-c3ccncc3)no2)c1 was read as hcDAF12 agonist 3, ssDAF12 agonist 1, DAX1 inh-1 2, DAX1 inh-2 5.3* and hgDAF12 agonist 11*.
CCn1c(=O)c(C(=O)NNC(=O)c2ccccc2)c(O)c2ccccc21 was read as hcDAF12 agonist -1, ssDAF12 agonist 0, DAX1 inh-1 0, DAX1 inh-2 1 and hgDAF12 agonist 4.
Screening CC1CC(NC(=O)c2c(O)nc3sccn3c2=O)CC(C)(C)C1 (stereo not drawn) returned hcDAF12 agonist -2, ssDAF12 agonist 0, DAX1 inh-1 2, DAX1 inh-2 6.4* and hgDAF12 agonist 4.
Cc1nnc2sc(-c3ccc(N(C)C)cc3)nn2c1=O was read as hcDAF12 agonist 4, ssDAF12 agonist 0, DAX1 inh-1 1, DAX1 inh-2 2 and hgDAF12 agonist 12*.
Screening CCOc1ccc(NC(=O)CN2C(=O)c3cccc4cccc2c34)cc1 returned hcDAF12 agonist 4, ssDAF12 agonist 0, DAX1 inh-1 3 and hgDAF12 agonist 12*.
For COc1ccc(C2=Nc3ccccc3C2(O)CCN2C(=O)c3ccccc3C2=O)cc1 (stereo not drawn) the results were hcDAF12 agonist 0, ssDAF12 agonist -1, DAX1 inh-1 0, DAX1 inh-2 1 and hgDAF12 agonist 10*.
For C[C@@H](C(=O)N=c1sc2ccccc2n1C)N1C(=O)C2CC=CCC2C1=O (stereo partly drawn) the results were hcDAF12 agonist 1, ssDAF12 agonist 1.0*, DAX1 inh-1 0, DAX1 inh-2 -1 and hgDAF12 agonist -1.
For Cc1ccc(C)c(CC(=O)N2CCCC(c3cc(C(=O)NCc4cccnc4)no3)C2)c1 (stereo not drawn) the results were hcDAF12 agonist -1, ssDAF12 agonist -2, DAX1 inh-1 0 and hgDAF12 agonist -2.
`O=C(NC1CCCCC1)C(c1ccccc1F)n1c(=O)c(-c2ccco2)nc2ccccc21` (stereo not drawn) gave hcDAF12 agonist -1, ssDAF12 agonist -1, DAX1 inh-1 0 and hgDAF12 agonist -2.
O=C(NCc1ccc2c(c1)CCO2)Nc1ccccc1 was read as hcDAF12 agonist 0, ssDAF12 agonist -1, DAX1 inh-1 2, DAX1 inh-2 3 and hgDAF12 agonist 12*.
CC(=O)Nc1ccc(S(=O)(=O)N(C)CC(=O)OCC(=O)N(C)C2CCS(=O)(=O)C2)cc1 (stereo not drawn) was read as hcDAF12 agonist -1, ssDAF12 agonist -1, DAX1 inh-1 0, DAX1 inh-2 0 and hgDAF12 agonist 3.
`Cn1c(-c2ccc(CN3CCCCC3)o2)nc2ccccc21` gave hcDAF12 agonist 5.8*, ssDAF12 agonist 1.2*, DAX1 inh-1 3, DAX1 inh-2 1 and hgDAF12 agonist 9.
